Drawing on ChEMBL document CHEMBL4513216, “Probing the Open Global Health Chemical Diversity Library for Multistage-Active Starting Points for Next-Generation Antimalarials” (ACS Infect Dis, 2020), this text covers INHIBITION for 55 compounds.

Hit rate of the full screen: of about 69,000 compounds, about 8,600 (12%) showed an effect of 50% or more. The sample as a whole holds a higher share of strong results than the screen did.

The assay concerns Plasmodium berghei. Put plainly: Screen against P. berghei liver stage (PbLuc), transformed with Luciferase, at 10uM. The class given is functional, HepG2. Particulars: tested at 10 uM.
For `CCc1n[nH]c(=O)c(C(=O)N2CCOC3(CCCC3)C2)c1CC`, the INHIBITION is 48.2%.
`O=C(c1ccco1)N1CCC(n2nc(-c3cccs3)ccc2=O)CC1`: the INHIBITION was 5.11%.
`CC(=O)c1cc(CC(=O)NCc2ccc(F)cc2)cs1`: the INHIBITION is on record as -38.2%.
For the compound `COc1ccc(C2CCCN2c2nnc(C)s2)c(OC)c1` (stereo not given), the INHIBITION was 15.5%.
The same measure for `CCn1ncc2c1C(COC)N(C(=O)CCc1ccccc1)CC2` (stereo not given): 43%.
The same measure for `CC1(C)CNC(=O)c2nc(CCN3CCOCC3)[nH]c2C1`: -13%.
The figure for `COc1ccc(CN2CCCn3nnc(COCC4CC4)c3C2)cc1` is 16.8%.
For the compound `O=C(c1cccc(NCc2cccc(F)c2)c1)N1CCC(O)CC1`, the INHIBITION is -39.4%.
Consider `COc1ccccc1Nc1nc2c(s1)C(=O)CN(C(=O)CC(C)C)C2`, for which the INHIBITION is 59%.
The same measure for `CC(C)CS(=O)(=O)N1C[C@@H]2C[C@H](C(=O)N3CCCC3)[C@H](C1)O2`: 32.5%.
The same measure for `CCC1=N[C@@]2(CC[C@@H]3CN(CC(=O)N(C)C)C[C@@H]32)C(=O)N1CC(C)C`: 29%.
The same measure for `CS(=O)(=O)N1CCC2(CC1)CC(NCC1CC1)c1ccccc12` (stereo not given): 59.3%; for `O=C(c1ccc(O)cn1)N1CCOC(Cc2cccc(C(F)(F)F)c2)C1` (stereo not given): -9.29%.
As for `CCCS(=O)(=O)N1CCC2(CC1)CN(CC1CCOC1)c1ccccc12` (stereo not given), the INHIBITION was 87.4%.
Turning to `O=C(CN1CCOCC1)N1CCC2(CCCN(C3CCOCC3)C2=O)C1` (stereo not given), the INHIBITION is on record as -9.02%.
For `Cc1nc(CNC(=O)NCC(O)c2ccc(F)cc2)cs1` (stereo not given), the INHIBITION is reported as 33.8%.
The figure for `CNC(=O)CN(C)c1nc(-c2ccc(C(N)=O)cc2)nc2c1CCNC2` is 10.3%.
The figure for `O=S(=O)(N1CCCC1)N1CC[C@H](c2ccccc2)[C@H]2NCCCC[C@H]21` is 52%; for `CC(C)c1ncncc1C(=O)N1CCN(Cc2ccccn2)CC1` it is 5.9%.
As for `CN(C)C(=O)n1c(C(=O)NC(C)(C)CO)cc2c1c1ccccc1n2C`, the INHIBITION is -24.9%.
For the compound `COC(=O)c1cccc(C(=O)N2CCN(c3ccc(OC)cc3)CC2)n1`, the INHIBITION is 5.51%.
With `CNCc1cnc(Nc2ccccc2)nc1`, the INHIBITION amounted to 39.9%.
The same measure for `Cn1cc(NC(=O)Cc2cccs2)c(=O)n(C)c1=O`: -7.16%; for `Cc1cc2c(cc1CN1CCCCC1CCn1ccnc1C)OCO2` (stereo not given): 13.7%; for `CCc1cnc2c(c1NCc1ccncc1)c(=O)n(C)c(=O)n2C`: 2.3%.
The figure for `COCc1noc(-c2ccc(N3CCCCC3COC)nc2)n1` (stereo not given) is 48.5%; for `O=C(CC1CCC2(CC1)CCN(Cc1nccs1)CC2)N1CC=CC1` it is 35.2%.
The same measure for `CN(Cc1noc(C2CC2)n1)C1CCN(Cc2cccc(F)c2F)C1` (stereo not given): -31.96%; for `CCN(CC1CCOC1)C(=O)c1cc(F)ccc1N1CCN(C)CC1` (stereo not given): 7.27%; for `Cc1noc(CNc2ccc(CC(=O)N3CCSCC3)cc2)n1`: 32.5%.
With `CC(C)Cc1nc(CN(C)CCOc2ccc(F)cc2)no1`, the INHIBITION is reported as 59.4%.
Consider `Cc1ccccc1CNC(=O)N1CCC(n2cncn2)CC1`, for which the INHIBITION is 4.52%.
Regarding `Cc1ccc(C(CNCc2cccnc2)N2CCOCC2)s1` (stereo not given), the INHIBITION turned out to be 42.3%.
The same measure for `Cc1ccc(-c2n[nH]cc2CNCC2CCS(=O)(=O)C2)o1` (stereo not given): -29.4%; for `CCC(CO)N(Cc1cccs1)C(=O)CSC` (stereo not given): -36.3%.
Regarding `CN(C)c1cc(CNc2cncc(-n3cccn3)n2)ccn1`, the INHIBITION is reported as -6.14%.
The figure for `CNC(=O)NCC(CO)Cc1cccc(OC(F)(F)F)c1` (stereo not given) is -10.3%; for `CCc1nc(C2CCCN2C(=O)c2csc(NC(C)=O)n2)no1` (stereo not given) it is -17%.
The same measure for `CCOc1ncccc1CNC(=O)NC1CCOc2ccccc21` (stereo not given): 52.5%; for `CN(C(=O)Cn1nnnc1C(C)(C)C)c1ccccc1`: 50.8%; for `Cc1ccccc1N1CCN(C(=O)CCc2nncn2C)C(C)C1` (stereo not given): 8.38%.
For `Cc1nc(-c2cccc(N3CCC(NC4CCOCC4)CC3)c2)cs1`, the INHIBITION is listed as 37.7%.
The figure for `O=C(NC1CC1)c1nnn(-c2cccc(C(F)(F)F)c2)c1C1CC1` is 18.6%.
For the compound `CCc1cc(NCCc2cccnc2)n2nc(C)c(C)c2n1`, the INHIBITION was found to be -1.6%.
The same measure for `CC(C)c1nnsc1CN1CCc2[nH]nc(-c3ccc(F)c(F)c3)c2C1`: 70.4%; for `Cn1cc(CN2C[C@H]3CCC[C@@]3(COc3cccnc3)C2)cn1`: 52.1%.
The figure for `CCCc1noc(-c2cn(CC(=O)N(CC)CC)nn2)n1` is -51.7%; for `O=c1cc(CSc2nnc[nH]2)nc2sc3c(n12)CCCC3` it is 16.5%.
The same measure for `COCc1nc(C2CCN(Cc3nccn3C)CC2)no1`: -11.7%.
As to `CCOCC1CN(C(=O)C2=CCCC2)Cc2cnn(CC)c21` (stereo not given), the INHIBITION was 42.6%.
The same measure for `CC1CCCCN1C(=O)c1nc2c(n1C(C)C)CCN(C(=O)C1CC1)C2` (stereo not given): -0.554%; for `Cc1ccc(CN(C(=O)NCC2CCS(=O)(=O)C2)C2CC2)o1` (stereo not given): -39.2%; for `COCC1CN(C(=O)Cc2cccs2)Cc2c1cnn2C` (stereo not given): 66%.
The figure for `Cn1cnnc1SCc1cc2c(cc1Br)OCO2` is 49%.
The figure for `Cc1ccn(CCNC(=O)C2(C)CC(c3ccccc3)=NO2)n1` (stereo not given) is -3.94%.
